Reference: PubChem BioAssay (EPA / NIEHS)
Results filed as inconclusive are left out. Active and inactive are the calls of the source. Rule for the calls, unless noted: active = hit-call score of the fitted dose curve at least 0.9, where 1 is the maximum; inconclusive = response in the unintended direction; inactive = score below 0.9.

Columns and labels:
[1] = read-out: glucuronosyltransferase (UGT1A1), UGT1A1 (gene 54658); test: CLD_UGT1A1_24hr: CellzDirect (CLD) Gene Expression Assay for glucuronosyltransferase (UGT1A1) at 24 hours (AID 2283696)
In short: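 Primary human hepatocytes from two donor preparations were dosed (0.2% DMSO vehicle) and harvested at 24 h; UGT1A1 mRNA induction was quantified by chemiluminescent qNPA, fitted as gain relative to DMSO.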

[2] = read-out: Cytochrome P450 3A4 (Homo sapiens) (UniProt P08684); test: CLD_CYP3A4_48hr: CellzDirect (CLD) Gene Expression Assay for xenobiotic metabolism (CYP3A4) at 48 hours (AID 2283698)
In short: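 Primary human hepatocytes from two donor preparations dosed daily for two days with multiple chemical concentrations, 0.2% DMSO vehicle. CYP3A4 mRNA at 48 h by quantitative nuclease protection assay, chemiluminescence, positive fit versus DMSO; cytotoxicity flagged morphologically.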

[3] = read-out: Cytochrome P450 2B6 (Homo sapiens) (UniProt P20813); test: CLD_CYP2B6_48hr: CellzDirect (CLD) Gene Expression Assay for xenobiotic metabolism (CYP2B6) at 48 hours (AID 2283699);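 note: actives raise transcript level above DMSO so potency reflects induction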
In short: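 Primary human hepatocytes dosed daily for two days over multiple concentrations, 0.2% DMSO vehicle; CYP2B6 mRNA quantified at 48 h by qNPA chemiluminescence. Induction fitted as gain of signal versus DMSO; cytotoxicity annotated by morphology.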

[4] = CLD_ACTIN_48hr: CellzDirect (CLD) Gene Expression Assay for Baseline Control (Actin) at 48 hours (AID 2283702)
In short: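 Primary human hepatocytes (two donor preparations) dosed daily for two days with ToxCast chemicals at multiple concentrations versus 0.2% DMSO vehicle; harvested at 48 h. Actin mRNA measured as a background control by quantitative nuclease protection assay with chemiluminescence.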

[5] = read-out: xenobiotic metabolism (CYP1A2), CYP1A2 (gene 1544); test: CLD_CYP1A2_48hr: CellzDirect (CLD) Gene Expression Assay for xenobiotic metabolism (CYP1A2) at 48 hours (AID 2283703)
In short: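 Primary human hepatocytes from two donor preparations were dosed daily for two days at multiple concentrations in 0.2% DMSO vehicle. CYP1A2 mRNA was measured at 48 hours by chemiluminescent quantitative nuclease protection assay, with gain of signal fitted versus DMSO and cytotoxicity annotated from morphology.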

[6] = read-out: xenobiotic metabolism (CYP1A1), CYP1A1 (gene 1543); test: CLD_CYP1A1_48hr: CellzDirect (CLD) Gene Expression Assay for xenobiotic metabolism (CYP1A1) at 48 hours (AID 2283705)
In short: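 Primary human hepatocytes from two donors dosed daily for two days at multiple concentrations, 0.2% DMSO vehicle; CYP1A1 mRNA induction at 48 h by qNPA chemiluminescence. Cytotoxicity noted by phase-contrast morphology.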

[7] = read-out: Glyceraldehyde-3-phosphate dehydrogenase (Homo sapiens) (UniProt P04406); test: CLD_GAPDH_48hr: CellzDirect (CLD) Gene Expression Assay for Baseline Control (Glyceraldehyde 3-phosphate dehydrogenase) at 48 hours (AID 2283706);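 note: active means higher GAPDH mRNA than DMSO vehicle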
In short: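 Primary human hepatocytes dosed daily for two days with fresh chemical at multiple concentrations, 0.2% DMSO vehicle; GAPDH mRNA measured at 48 h by quantitative nuclease protection assay with chemiluminescence, fitted upward relative to DMSO as background control.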

[8] = read-out: organic anion transporter (SLCO1B1), SLCO1B1 (gene 10599); test: CLD_SLCO1B1_48hr: CellzDirect (CLD) Gene Expression Assay for organic anion transporter (SLCO1B1) at 48 hours (AID 2283707)
In short: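 Primary human hepatocytes from two donor preparations dosed daily for two days with multiple concentrations, 0.2% DMSO vehicle. SLCO1B1 mRNA at 48 h by quantitative nuclease protection assay, chemiluminescence; gain-of-signal fitted versus DMSO.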

[9] = read-out: Glyceraldehyde-3-phosphate dehydrogenase (Homo sapiens) (UniProt P04406); test: CLD_GAPDH_24hr: CellzDirect (CLD) Gene Expression Assay for Baseline Control (Glyceraldehyde 3-phosphate dehydrogenase) at 24 hours (AID 2283692)
In short: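 Primary human hepatocytes (two donor preparations) dosed daily for two days, 0.2% DMSO vehicle; GAPDH mRNA measured at 24 h by qNPA chemiluminescence as a background control, gain-of-signal fitted against DMSO.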

[10] = read-out: ABC Transporter (ABCB11), ABCB11 (gene 8647); test: CLD_ABCB11_48hr: CellzDirect (CLD) Gene Expression Assay for ABC Transporter (ABCB11) at 48 hours (AID 2283697)
In short: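 Primary human hepatocytes from two donor preparations dosed daily for two days at multiple concentrations; 0.2% DMSO vehicle. ABCB11 mRNA at 48 h by quantitative nuclease protection assay, chemiluminescence; fitted for induction versus DMSO.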

[11] = read-out: alkyl and aryl transferase (GSTA2), GSTA2 (gene 2939); test: CLD_GSTA2_48hr: CellzDirect (CLD) Gene Expression Assay for alkyl and aryl transferase (GSTA2) at 48 hours (AID 2283708);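 note: active means mRNA induction above DMSO vehicle baseline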
In short: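 Primary human hepatocytes dosed daily for two days (0.2% DMSO vehicle), harvested at 48 h. GSTA2 mRNA induction measured by quantitative nuclease protection assay with chemiluminescent imaging, fitted for gain of signal relative to DMSO.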

[12] = read-out: glucuronosyltransferase (UGT1A1), UGT1A1 (gene 54658); test: CLD_UGT1A1_48hr: CellzDirect (CLD) Gene Expression Assay for glucuronosyltransferase (UGT1A1) at 48 hours (AID 2283709);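 note: actives increase expression relative to DMSO so potency refers to induction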
In short: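 Human primary hepatocytes dosed daily for two days (0.2% DMSO vehicle), harvested at 48 h. UGT1A1 mRNA induction measured by quantitative nuclease protection assay with chemiluminescence; gain of signal versus DMSO; cytotoxicity flagged from morphology.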

[13] = STM_H9_OrnithineISnorm_perc: Stemina devTOX quickPredict H9 human embryonic stem cell (hESC)-based Assay for Ornithine (ORN) Metabolite Biomarker, Normalized (AID 2283712; active = hit-call score of the fitted dose curve at least 0.9, where 1 is the maximum; inactive = score below 0.9;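 note: ornithine released into spent medium during last day measured by mass spectrometry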)
In short: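 Undifferentiated pluripotent H9 hESCs were exposed to compound for 72h, with media and compound replaced every 24h. Ornithine in final 24-h conditioned media was measured by UPLC-HRMS, normalized to 13C-labeled spike-in standard and to median 0.1% DMSO control.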

[14] = read-out: alkyl and aryl transferase (GSTA2), GSTA2 (gene 2939); test: CLD_GSTA2_24hr: CellzDirect (CLD) Gene Expression Assay for alkyl and aryl transferase (GSTA2) at 24 hours (AID 2283693)
In short: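 Primary human hepatocytes (two donor preparations) dosed daily for two days with chemicals at multiple concentrations (vehicle 0.2% DMSO); GSTA2 mRNA at 24 h measured by qNPA chemiluminescence, gain-of-signal versus DMSO.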

[15] = read-out: sulfotransferase (SULT2A), SULT2A1 (gene 6822); test: CLD_SULT2A_24hr: CellzDirect (CLD) Gene Expression Assay for sulfotransferase (SULT2A) at 24 hours (AID 2283694)
In short: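 Primary human hepatocytes from two donor preparations were dosed daily with fresh solutions, vehicle 0.2% DMSO. At 24 h, lysates went to quantitative nuclease protection (qNPA) with S1 digestion and chemiluminescent readout. Cytotoxicity was annotated from phase-contrast morphology.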

[16] = read-out: ABC Transporter (ABCB1), ABCB1 (gene 5243); test: CLD_ABCB1_48hr: CellzDirect (CLD) Gene Expression Assay for ABC Transporter (ABCB1) at 48 hours (AID 2283695)
In short: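 Primary human hepatocytes from two donor preparations dosed daily on two consecutive days with 0.2% DMSO vehicle. Harvest at 48 h. ABCB1 mRNA quantified by qNPA with chemiluminescence and fitted for gain of signal versus DMSO.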

[17] = read-out: Broad substrate specificity ATP-binding cassette transporter ABCG2 (Homo sapiens) (UniProt Q9UNQ0); test: CLD_ABCG2_48hr: CellzDirect (CLD) Gene Expression Assay for ABC Transporter (ABCG2) at 48 hours (AID 2283704);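 note: potency for induction of ABCG2 mRNA above the DMSO baseline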
In short: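 Primary human hepatocytes from two donors, dosed daily for 2 days, 0.2% DMSO vehicle, several concentrations. ABCG2 mRNA at 48 h by qNPA chemiluminescence, gain fitted versus DMSO; cytotoxicity flagged by morphology.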

[18] = read-out: sulfotransferase (SULT2A), SULT2A1 (gene 6822); test: CLD_SULT2A_48hr: CellzDirect (CLD) Gene Expression Assay for sulfotransferase (SULT2A) at 48 hours (AID 2283710);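 note: hits raise SULT2A1 transcript above the 0.2% DMSO vehicle baseline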
In short: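 Primary human hepatocytes (two donor preparations) dosed daily for two days with chemicals at multiple concentrations, vehicle 0.2% DMSO; SULT2A1 mRNA induction at 48 h by quantitative nuclease protection assay, chemiluminescent read-out, fitted for gain of signal versus DMSO.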

Measured: AC50

Sequence of Cytochrome P450 3A4 (Homo sapiens) (P08684 whole entry, looked up): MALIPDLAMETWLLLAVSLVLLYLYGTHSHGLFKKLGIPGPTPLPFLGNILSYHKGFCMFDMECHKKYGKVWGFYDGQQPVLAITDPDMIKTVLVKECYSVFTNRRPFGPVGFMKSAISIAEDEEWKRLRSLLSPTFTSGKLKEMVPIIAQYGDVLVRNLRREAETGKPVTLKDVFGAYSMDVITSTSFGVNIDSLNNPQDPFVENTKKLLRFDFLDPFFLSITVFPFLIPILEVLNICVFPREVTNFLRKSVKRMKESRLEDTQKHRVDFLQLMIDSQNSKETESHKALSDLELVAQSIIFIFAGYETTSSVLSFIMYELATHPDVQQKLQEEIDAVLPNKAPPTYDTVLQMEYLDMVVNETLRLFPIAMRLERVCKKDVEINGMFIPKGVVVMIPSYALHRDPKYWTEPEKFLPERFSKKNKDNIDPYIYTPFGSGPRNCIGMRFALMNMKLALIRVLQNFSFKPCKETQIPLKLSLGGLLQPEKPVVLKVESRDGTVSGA
Sequence of Glyceraldehyde-3-phosphate dehydrogenase (Homo sapiens) (P04406 whole entry, looked up): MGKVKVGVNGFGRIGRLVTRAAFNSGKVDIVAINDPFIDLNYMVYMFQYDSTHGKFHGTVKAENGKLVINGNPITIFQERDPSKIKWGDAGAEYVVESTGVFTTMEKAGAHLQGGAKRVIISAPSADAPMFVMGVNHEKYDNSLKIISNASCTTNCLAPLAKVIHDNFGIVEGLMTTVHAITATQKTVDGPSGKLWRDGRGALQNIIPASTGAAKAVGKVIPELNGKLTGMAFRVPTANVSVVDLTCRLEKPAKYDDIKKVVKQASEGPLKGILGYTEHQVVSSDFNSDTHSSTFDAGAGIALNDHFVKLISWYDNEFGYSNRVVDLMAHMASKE
Sequence of Broad substrate specificity ATP-binding cassette transporter ABCG2 (Homo sapiens) (Q9UNQ0 whole entry, looked up): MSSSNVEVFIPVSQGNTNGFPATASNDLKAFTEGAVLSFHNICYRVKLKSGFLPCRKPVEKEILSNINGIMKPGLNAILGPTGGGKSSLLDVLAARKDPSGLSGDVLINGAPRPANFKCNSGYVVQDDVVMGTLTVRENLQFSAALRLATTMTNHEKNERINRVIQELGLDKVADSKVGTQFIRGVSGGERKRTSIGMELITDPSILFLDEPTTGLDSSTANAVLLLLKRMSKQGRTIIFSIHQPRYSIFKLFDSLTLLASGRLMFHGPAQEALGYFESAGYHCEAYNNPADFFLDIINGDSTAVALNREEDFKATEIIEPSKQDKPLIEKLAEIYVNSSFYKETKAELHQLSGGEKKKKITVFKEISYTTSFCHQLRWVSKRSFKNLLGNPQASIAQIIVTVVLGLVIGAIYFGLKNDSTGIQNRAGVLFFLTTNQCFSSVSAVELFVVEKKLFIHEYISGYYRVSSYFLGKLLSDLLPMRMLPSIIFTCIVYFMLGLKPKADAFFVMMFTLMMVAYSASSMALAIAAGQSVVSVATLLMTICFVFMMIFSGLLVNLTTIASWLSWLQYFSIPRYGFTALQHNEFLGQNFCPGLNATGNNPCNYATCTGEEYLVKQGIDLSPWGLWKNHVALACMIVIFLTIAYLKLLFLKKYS

CN1COCN(Cc2cnc(Cl)s2)C1=N[N+](=O)[O-]
inactive: [1] | [2] | [3] | [4] | [5] | [6] | [7] | [8]

CCC(=NOC/C=C/Cl)C1=C(O)CC(C2CCOCC2)CC1=O (centres undefined)
inactive: [9] | [1] | [10] | [3] | [5] | [7] | [8] | [11] | [12]
active: [13] 0.0699 µM

CCOP(=S)(OCC)Oc1ccc2c(C)c(Cl)c(=O)oc2c1
active: [1] 1.09 µM | [3] 1.01 µM | [5] 0.414 µM | [6] 1.89 µM | [13] 50 µM
inactive: [14] | [15] | [16] | [10] | [11] | [12]

C=C(C)[C@H]1Cc2c(ccc3c2O[C@@H]2COc4cc(OC)c(OC)cc4[C@@H]2C3=O)O1
active: [10] 3.73 µM | [17] 0.309 µM | [6] 2 µM | [13] 0.347 µM
inactive: [14] | [16] | [3] | [4] | [12] | [18]

CCC(CC)Nc1c([N+](=O)[O-])cc(C)c(C)c1[N+](=O)[O-]
active: [2] 20 µM | [3] 6.23 µM | [5] 9.85 µM
inactive: [14] | [16] | [1] | [4] | [6] | [7] | [8] | [12]

CC(C)[C@H](C(=O)O[C@H](C#N)c1cccc(Oc2ccccc2)c1)c1ccc(Cl)cc1
inactive: [14] | [15] | [16] | [1] | [11]
active: [2] 20 µM | [3] 8.04 µM | [5] 20 µM | [6] 20 µM | [12] 7.47 µM | [13] 50 µM

CCc1cccc(C)c1N(C(=O)CCl)C(C)COC (centres undefined)
inactive: [1] | [5] | [7] | [12]
active: [2] 3.97 µM | [3] 0.969 µM | [6] 20 µM

CN(C)C(=O)Nc1cccc(C(F)(F)F)c1
inactive: [14] | [1] | [10] | [7] | [8] | [12] | [18] | [13]
active: [2] 20 µM | [3] 3.69 µM | [5] 1.96 µM | [6] 7.21 µM

CNc1cnn(-c2cccc(C(F)(F)F)c2)c(=O)c1Cl
active: [2] 13.6 µM | [3] 3.19 µM | [5] 5.39 µM | [6] 5.37 µM
inactive: [15] | [1] | [12] | [13]

CCC(=O)Nc1ccc(Cl)c(Cl)c1
active: [3] 0.92 µM | [5] 4.67 µM | [6] 4.64 µM
inactive: [1] | [2] | [12]

CCOP(=O)(SC(C)CC)N1CCSC1=O (centres undefined)
active: [2] 5.18 µM | [3] 2.05 µM | [5] 4.51 µM
inactive: [1] | [10] | [8] | [12] | [18]

CNC(=O)Oc1cccc2c1OC(C)(C)O2
inactive: [14] | [1] | [4] | [5] | [6] | [12]
active: [3] 3.08 µM

Cc1ccn2nc(S(=O)(=O)Nc3c(F)cccc3F)nc2n1
inactive: [1] | [3] | [5] | [8] | [12] | [13]
active: [2] 3.97 µM

COP(=O)(OC)OC(Br)C(Cl)(Cl)Br (centres undefined)
inactive: [14] | [1] | [2] | [3] | [4] | [5] | [6] | [7] | [12] | [18]

CCCCN(CC)c1c([N+](=O)[O-])cc(C(F)(F)F)cc1[N+](=O)[O-]
active: [1] 9.11 µM | [2] 6.48 µM | [3] 4.17 µM | [5] 5.9 µM | [6] 20 µM | [12] 7.05 µM
inactive: [14] | [16] | [8]

FC(F)C(F)(F)OCC(Cn1cncn1)c1ccc(Cl)cc1Cl (centres undefined)
inactive: [14] | [15] | [1] | [13]
active: [2] 1.89 µM | [3] 0.321 µM | [5] 1.27 µM | [6] 8.06 µM

CCOP(=S)(OCC)Oc1ccc([N+](=O)[O-])cc1
active: [2] 2.92 µM | [3] 1.13 µM | [5] 2.97 µM | [6] 3.61 µM | [12] 2.67 µM
inactive: [1]

Nc1c(Cl)cc([N+](=O)[O-])cc1Cl
active: [3] 6.25 µM | [5] 4.29 µM | [6] 4.01 µM
inactive: [14] | [15] | [1] | [2] | [7] | [8] | [12]
